The text below walks through data of PubChem BioAssay (NCATS).

Results filed as inconclusive are left out. Active and inactive are the calls of the source. Calls come from the whole dose curve; as a rule, active = well fitted curve in the direction sought with a large enough effect; inconclusive = small, poorly fitted or top-dose-only effect, or another doubt; inactive = no such curve, though single readings can be large; an effect the other way counts as inactive or inconclusive.
Potency is the fitted concentration of half-maximal effect.

The nature of the first experiment: P-glycoprotein substrates identified in KB-3-1 adenocarcinoma cell line, qHTS therapeutic library screen (AID 1346986). Note: nearly all actives have a fitted effect of over 60% in size.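 Note: potency is for cytotoxicity meaning loss of cell viability.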 To be noted: KB-3-1 parental cells viability, CellTiter-Glo, 72 h; series mostly up to 44.5 µM. The method, boiled down:
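Viability read by CellTiter-Glo after 72 h compound exposure in dose-response of KB-3-1 and KB-8-5-11 (P-gp-high) cells. Hits needed AC50 < 10 uM, >50% maximum response and curve class -1.1 to -2.4. Cherry-picks retested ± tariquidar, including pcDNA/MDR-19 HEK-293 pair.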
For the compound `COC(=O)c1ccc(=O)c2nc3/c(=C/O)c(O)cc(=O)c3[nH]c12`, the Potency result is “inactive”.

Take `N#Cc1c2nc3ccccc3nc2n2ccc(NC(=O)c3cccs3)cc12`: the Potency is 23.1 µM (active).

Take `COc1cc2ncnc(Sc3nnc(C)s3)c2cc1OC`: the Potency is 18.4 µM (active).

For the compound `Oc1cccc(Nc2ccnc3cc(-c4cccc(CN5CCOCC5)c4)sc23)c1`, the Potency is 7.31 µM (active).

For the compound `CCOc1cccc2c1OC(c1ccc(F)cc1)C([N+](=O)[O-])=C2` (stereo not drawn), the Potency is 8.2 µM (active).

As for `CCCCCC1CC1CC1CC1CCCCCCCC(=O)O` (stereo not drawn), the Potency entry was “inactive”.

`Oc1cccc(-c2nc(N3CCOCC3)c3sccc3n2)c1`: the Potency is 5.17 µM (active).

Regarding `O=C1NCCSc2c1sc1ccc(O)cc21`, the Potency is 6.51 µM (active).

For `COC(=O)C#Cc1ccc([N+](=O)[O-])cc1`, the Potency was 13 µM (active).

For `Nc1nc(N)c2nc(-c3cccc(O)c3)cnc2n1`, the Potency was 5.8 µM (active).

`O=C1O[C@H](C(O)CO)C(=O)C1=O` (stereo partly drawn): the Potency result is “inactive”.

As to `Cc1cc(Nc2cc(C)c(C#N)c(NC(C)CCCC(C)(C)O)n2)n[nH]1` (stereo not drawn), the Potency is 1.46 µM (active).

As for `CSc1nc(N)cc(Oc2ccc(-c3nc(Nc4cccc(C(F)(F)F)c4)n[nH]3)cc2)n1`, the Potency was 4.61 µM (active).

With `CN[C@H]1CCN(C(=O)c2ccc(Nc3ncc(F)c(-c4cnc(C)n4C(C)C)n3)cc2)C1`, the Potency was 0.058 µM (active).

With `CCN(CC)CCNc1ccc2ncn3c4ccc(O)cc4c(=O)c1c23`, the Potency was 1.3 µM (active).

On to `CN(C)CCCNc1c2ccccc2nc2c1[nH]c1ccccc12`, for which the Potency is 1.84 µM (active).

For `C=C(C)[C@@H]1CCC2=CC(=O)C[C@@H](C)[C@]2(C)C1`, the Potency result was “inactive”.

For the compound `C/C(=C1/C(=O)Nc2ccc(NC(N)=O)cc21)c1ccc[nH]1`, the Potency was 4.61 µM (active).

Turning to `CC(Sc1nc2c(cnn2-c2cccc(Cl)c2)c(=O)[nH]1)C(N)=O` (stereo not drawn), the Potency result is “inactive”.

`CC1=CC(=O)C(C(C)C)=C/C1=N/OC(=O)c1ccccc1C`: the Potency result was “inactive”.

For `COc1ccc(-c2oc3ncnc(N)c3c2-c2ccc(NC(=O)Nc3cc(C(F)(F)F)ccc3F)cc2)cc1`, the Potency was 4.61 µM (active).

For the compound `CN1CCN(c2nc(C3=C(c4c[nH]c5ccccc45)C(=O)NC3=O)c3ccccc3n2)CC1`, the Potency result was “inactive”.

Consider `O=S(=O)(/N=C/c1c(O)ccc2ccccc12)c1cccs1`, for which the Potency result is “inactive”.

As for `Cc1cc(C)c(/C=C2\C(=O)Nc3ccc(Cl)cc32)[nH]1`, the Potency result is “inactive”.

Take `CCOC(=O)c1c2c3c(cccc3[nH]c1=O)C(=O)c1ccccc1-2`: the Potency entry was “inactive”.

Take `O=C1Cc2c([nH]c3ccc([N+](=O)[O-])cc23)-c2ccccc2N1`: the Potency is 1.78 µM (active).

Regarding `O=C(NCCO)c1cc(C(=O)NCCO)cc(C(=O)NCCO)c1`, the Potency result is “inactive”.

Turning to `CCCCCCCCCCCCCC#CC(=O)[C@@H]1COC(C)(C)N1C(=O)OC(C)(C)C`, the Potency result is “inactive”.

Consider `BrC1C(Br)C(Br)C(Br)C(Br)C1Br` (stereo not drawn), for which the Potency result was “inactive”.

As to `Cc1cc(Nc2nn(-c3ccccc3)c(=O)c3ccccc23)n[nH]1`, the Potency is 6.51 µM (active).

Take `Cc1c(-c2ccnc(Nc3cc(Br)cc(C(F)(F)F)c3)n2)sc(=O)n1C`: the Potency result was “inactive”.

For the compound `CCN(CC)CCNC(=O)c1c(C)[nH]c(/C=C2\C(=O)Nc3ccc(Cl)cc32)c1C`, the Potency was 16.4 µM (active).

Consider `CC(CCc1ccccn1)(CCc1ccccn1)C(=O)c1ccccc1`, for which the Potency result is “inactive”.

`c1nc(NCC2CCOC2)c2cc(-c3ccc4c(c3)OCO4)ccc2n1` (stereo not drawn): the Potency result was “inactive”.

For `O=C(Nc1cccc(Nc2nccc(Nc3cccc(C(F)(F)F)c3)n2)c1)C1CC1`, the Potency was 5.8 µM (active).

On to `Cc1c[nH]c(/C=C2\C(=O)Nc3ccccc32)c1CCC(=O)O`, for which the Potency entry was “inactive”.

For the compound `CSC(Cc1ccc(Cl)cc1)C(=O)Nc1ccc(Cl)cc1C(=O)O` (stereo not drawn), the Potency entry was “inactive”.

In the case of `COC1(c2sc3c(N4CCOCC4)nc(-c4cnc(N)nc4)nc3c2C)COC1`, the Potency was 0.184 µM (active).

As for `Cc1cc(-c2ccc(/C=C3\SC(=Nc4ccc(Cl)c(C(=O)O)c4)NC3=O)o2)c([N+](=O)[O-])cc1C`, the Potency entry was “inactive”.

The nature of the next experiment: P-glycoprotein substrates identified in KB-8-5-11 adenocarcinoma cell line, qHTS therapeutic library screen (AID 1346987). Note: nearly all actives have a fitted effect of over 65% in size. Conditions: KB-8-5-11 (P-gp overexpressing) viability, CellTiter-Glo, 72 h; series mostly up to 44.5 µM. The procedure, abridged:
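Luminescence from CellTiter-Glo, read 5 min after addition, quantified survival of KB-8-5-11 (P-gp-overexpressing) cells exposed to compounds for 72 h. AC50 was derived from concentration-response curves.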
(qHTS replaces the single test concentration by a dilution series.)
For `COC(=O)c1ccc(=O)c2nc3/c(=C/O)c(O)cc(=O)c3[nH]c12`, the Potency result is “inactive”.

As for `N#Cc1c2nc3ccccc3nc2n2ccc(NC(=O)c3cccs3)cc12`, the Potency was 20.6 µM (active).

Consider `COc1cc2ncnc(Sc3nnc(C)s3)c2cc1OC`, for which the Potency was 16.4 µM (active).

Take `Oc1cccc(Nc2ccnc3cc(-c4cccc(CN5CCOCC5)c4)sc23)c1`: the Potency is 8.2 µM (active).

Consider `CCOc1cccc2c1OC(c1ccc(F)cc1)C([N+](=O)[O-])=C2` (stereo not drawn), for which the Potency was 11.6 µM (active).

Take `CCCCCC1CC1CC1CC1CCCCCCCC(=O)O` (stereo not drawn): the Potency result was “inactive”.

In the case of `Oc1cccc(-c2nc(N3CCOCC3)c3sccc3n2)c1`, the Potency was 4.61 µM (active).

On to `O=C1NCCSc2c1sc1ccc(O)cc21`, for which the Potency was 10.3 µM (active).

For the compound `COC(=O)C#Cc1ccc([N+](=O)[O-])cc1`, the Potency was 18.4 µM (active).

Turning to `Nc1nc(N)c2nc(-c3cccc(O)c3)cnc2n1`, the Potency was 7.31 µM (active).

`O=C1O[C@H](C(O)CO)C(=O)C1=O` (stereo partly drawn): the Potency result was “inactive”.

Take `Cc1cc(Nc2cc(C)c(C#N)c(NC(C)CCCC(C)(C)O)n2)n[nH]1` (stereo not drawn): the Potency was 1.3 µM (active).

For the compound `CSc1nc(N)cc(Oc2ccc(-c3nc(Nc4cccc(C(F)(F)F)c4)n[nH]3)cc2)n1`, the Potency is 5.8 µM (active).

Consider `CN[C@H]1CCN(C(=O)c2ccc(Nc3ncc(F)c(-c4cnc(C)n4C(C)C)n3)cc2)C1`, for which the Potency is 6.51 µM (active).

As for `CCN(CC)CCNc1ccc2ncn3c4ccc(O)cc4c(=O)c1c23`, the Potency was 1.3 µM (active).

Regarding `CN(C)CCCNc1c2ccccc2nc2c1[nH]c1ccccc12`, the Potency was 2.31 µM (active).

For the compound `C=C(C)[C@@H]1CCC2=CC(=O)C[C@@H](C)[C@]2(C)C1`, the Potency result was “inactive”.

As to `C/C(=C1/C(=O)Nc2ccc(NC(N)=O)cc21)c1ccc[nH]1`, the Potency was 4.61 µM (active).

Take `CC(Sc1nc2c(cnn2-c2cccc(Cl)c2)c(=O)[nH]1)C(N)=O` (stereo not drawn): the Potency entry is “inactive”.

As for `CC1=CC(=O)C(C(C)C)=C/C1=N/OC(=O)c1ccccc1C`, the Potency result was “inactive”.

For `COc1ccc(-c2oc3ncnc(N)c3c2-c2ccc(NC(=O)Nc3cc(C(F)(F)F)ccc3F)cc2)cc1`, the Potency is 5.8 µM (active).

In the case of `CN1CCN(c2nc(C3=C(c4c[nH]c5ccccc45)C(=O)NC3=O)c3ccccc3n2)CC1`, the Potency result was “inactive”.

For the compound `O=S(=O)(/N=C/c1c(O)ccc2ccccc12)c1cccs1`, the Potency result was “inactive”.

As to `Cc1cc(C)c(/C=C2\C(=O)Nc3ccc(Cl)cc32)[nH]1`, the Potency result was “inactive”.

Regarding `CCOC(=O)c1c2c3c(cccc3[nH]c1=O)C(=O)c1ccccc1-2`, the Potency entry is “inactive”.

On to `O=C1Cc2c([nH]c3ccc([N+](=O)[O-])cc23)-c2ccccc2N1`, for which the Potency was 2.52 µM (active).

Take `O=C(NCCO)c1cc(C(=O)NCCO)cc(C(=O)NCCO)c1`: the Potency result was “inactive”.

`CCCCCCCCCCCCCC#CC(=O)[C@@H]1COC(C)(C)N1C(=O)OC(C)(C)C`: the Potency result was “inactive”.

Consider `BrC1C(Br)C(Br)C(Br)C(Br)C1Br` (stereo not drawn), for which the Potency entry was “inactive”.

With `Cc1cc(Nc2nn(-c3ccccc3)c(=O)c3ccccc23)n[nH]1`, the Potency was 11.6 µM (active).

With `Cc1c(-c2ccnc(Nc3cc(Br)cc(C(F)(F)F)c3)n2)sc(=O)n1C`, the Potency result is “inactive”.

For the compound `CCN(CC)CCNC(=O)c1c(C)[nH]c(/C=C2\C(=O)Nc3ccc(Cl)cc32)c1C`, the Potency was 18.4 µM (active).

Consider `CC(CCc1ccccn1)(CCc1ccccn1)C(=O)c1ccccc1`, for which the Potency entry is “inactive”.

Take `c1nc(NCC2CCOC2)c2cc(-c3ccc4c(c3)OCO4)ccc2n1` (stereo not drawn): the Potency result is “inactive”.

For `O=C(Nc1cccc(Nc2nccc(Nc3cccc(C(F)(F)F)c3)n2)c1)C1CC1`, the Potency is 5.8 µM (active).

Take `Cc1c[nH]c(/C=C2\C(=O)Nc3ccccc32)c1CCC(=O)O`: the Potency result is “inactive”.

`CSC(Cc1ccc(Cl)cc1)C(=O)Nc1ccc(Cl)cc1C(=O)O` (stereo not drawn): the Potency entry was “inactive”.

Consider `COC1(c2sc3c(N4CCOCC4)nc(-c4cnc(N)nc4)nc3c2C)COC1`, for which the Potency is 0.184 µM (active).

Turning to `Cc1cc(-c2ccc(/C=C3\SC(=Nc4ccc(Cl)c(C(=O)O)c4)NC3=O)o2)c([N+](=O)[O-])cc1C`, the Potency result was “inactive”.
